Experimental findings from ChEMBL document CHEMBL2218924, “A broad activity screen in support of a chemogenomic map for kinase signalling research and drug discovery” (Biochem J, 2013) are described below.

Assay [1] concerns the target Serine/threonine-protein kinase PAK 4 (Homo sapiens) (UniProt O96013). Conditions: at 1 µM.
Assay [2] has the same target. Conditions: at 10 µM.
For assay [3], the target named is Serine/threonine-protein kinase PAK 5 (Homo sapiens) (UniProt Q9P286). Conditions: at 1 µM.
Assay [4] has the same target. Conditions: at 10 µM.
The target of assay [5] is Serine/threonine-protein kinase PAK 6 (Homo sapiens) (UniProt Q9NQU5). Conditions: at 1 µM.
Chain of Serine/threonine-protein kinase PAK 6 (Homo sapiens) (Q9NQU5 whole entry, looked up): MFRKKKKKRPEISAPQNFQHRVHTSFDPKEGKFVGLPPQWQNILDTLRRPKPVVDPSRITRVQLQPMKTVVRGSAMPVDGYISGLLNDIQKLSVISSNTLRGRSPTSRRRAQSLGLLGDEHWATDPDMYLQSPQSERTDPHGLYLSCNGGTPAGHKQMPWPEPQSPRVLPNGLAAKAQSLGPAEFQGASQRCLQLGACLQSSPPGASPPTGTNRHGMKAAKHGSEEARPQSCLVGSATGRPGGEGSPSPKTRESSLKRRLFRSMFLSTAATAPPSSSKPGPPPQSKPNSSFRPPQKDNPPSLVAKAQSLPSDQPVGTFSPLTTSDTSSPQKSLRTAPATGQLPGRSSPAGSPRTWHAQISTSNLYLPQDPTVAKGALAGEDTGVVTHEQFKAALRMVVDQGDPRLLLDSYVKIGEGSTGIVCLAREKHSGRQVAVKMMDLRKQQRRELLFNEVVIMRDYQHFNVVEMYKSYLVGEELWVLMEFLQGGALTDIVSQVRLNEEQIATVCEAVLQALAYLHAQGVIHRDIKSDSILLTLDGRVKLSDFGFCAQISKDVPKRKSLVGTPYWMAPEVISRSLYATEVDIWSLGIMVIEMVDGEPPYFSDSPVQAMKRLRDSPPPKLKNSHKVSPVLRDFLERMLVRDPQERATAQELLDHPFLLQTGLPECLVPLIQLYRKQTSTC
Assay [6] shares this target. Conditions: at 10 µM.
Assay [7] concerns the target PAS domain-containing serine/threonine-protein kinase (Homo sapiens) (UniProt Q96RG2). Conditions: at 10 µM.
The target of assay [8] is Activated CDC42 kinase 1 (Homo sapiens) (UniProt Q07912). Conditions: at 1 µM.
Chain of Activated CDC42 kinase 1 (Homo sapiens) (Q07912 whole entry, looked up): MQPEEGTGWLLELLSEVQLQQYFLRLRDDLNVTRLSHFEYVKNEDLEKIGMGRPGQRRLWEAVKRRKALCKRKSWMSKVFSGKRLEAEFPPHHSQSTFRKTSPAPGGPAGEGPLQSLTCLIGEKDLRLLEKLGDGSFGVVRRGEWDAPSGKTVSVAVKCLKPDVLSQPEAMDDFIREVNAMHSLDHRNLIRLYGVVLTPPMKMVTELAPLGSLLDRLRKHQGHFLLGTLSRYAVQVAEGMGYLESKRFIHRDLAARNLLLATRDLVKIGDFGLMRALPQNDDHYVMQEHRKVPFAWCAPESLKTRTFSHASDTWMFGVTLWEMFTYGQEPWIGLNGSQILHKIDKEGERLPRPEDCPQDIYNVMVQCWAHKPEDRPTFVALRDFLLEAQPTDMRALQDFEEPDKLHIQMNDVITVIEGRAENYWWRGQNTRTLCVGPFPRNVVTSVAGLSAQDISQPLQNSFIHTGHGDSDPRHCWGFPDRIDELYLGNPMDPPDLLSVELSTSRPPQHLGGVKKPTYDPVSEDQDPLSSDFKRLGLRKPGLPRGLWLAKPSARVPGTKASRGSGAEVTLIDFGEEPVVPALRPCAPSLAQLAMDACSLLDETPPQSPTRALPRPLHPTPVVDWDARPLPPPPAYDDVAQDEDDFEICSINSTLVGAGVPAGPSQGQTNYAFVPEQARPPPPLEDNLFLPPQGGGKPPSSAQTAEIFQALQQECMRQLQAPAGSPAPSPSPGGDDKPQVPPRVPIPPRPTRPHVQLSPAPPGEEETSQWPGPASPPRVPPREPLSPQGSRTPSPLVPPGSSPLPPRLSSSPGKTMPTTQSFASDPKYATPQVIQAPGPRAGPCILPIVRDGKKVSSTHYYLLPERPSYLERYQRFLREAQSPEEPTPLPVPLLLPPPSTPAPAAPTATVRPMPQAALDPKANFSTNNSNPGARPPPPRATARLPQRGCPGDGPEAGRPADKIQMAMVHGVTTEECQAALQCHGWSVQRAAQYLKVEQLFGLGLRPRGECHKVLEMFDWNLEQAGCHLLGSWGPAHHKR
For assay [9] the target is unchanged. Conditions: at 10 µM.
Assay [10] has as its target ALK tyrosine kinase receptor (Homo sapiens) (UniProt Q9UM73). Conditions: at 1 µM.
The target is the same in assay [11]. Conditions: at 10 µM.
The target of assay [12] is T1, Activin receptor type-1B (Homo sapiens) (UniProt P36896).
T1 sequence (whole entry): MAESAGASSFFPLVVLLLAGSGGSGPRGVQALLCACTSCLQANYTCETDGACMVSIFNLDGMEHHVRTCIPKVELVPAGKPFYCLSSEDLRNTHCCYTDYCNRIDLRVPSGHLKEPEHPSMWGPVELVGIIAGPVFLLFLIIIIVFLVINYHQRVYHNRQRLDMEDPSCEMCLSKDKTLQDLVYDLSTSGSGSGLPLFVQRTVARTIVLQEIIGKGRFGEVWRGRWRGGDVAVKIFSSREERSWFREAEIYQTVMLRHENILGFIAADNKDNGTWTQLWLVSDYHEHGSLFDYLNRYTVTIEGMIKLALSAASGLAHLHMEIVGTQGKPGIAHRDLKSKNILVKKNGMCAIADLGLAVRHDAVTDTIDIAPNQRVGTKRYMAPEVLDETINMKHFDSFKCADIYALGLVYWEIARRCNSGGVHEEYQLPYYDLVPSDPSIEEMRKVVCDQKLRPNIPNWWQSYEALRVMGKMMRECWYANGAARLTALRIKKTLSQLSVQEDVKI
Conditions: at 1 µM.

For assay [13], the target named is T1, Activin receptor type-1B (Homo sapiens). Conditions: at 10 µM.
Assay [14] has as its target T2, AMP-activated protein kinase (AMPK) alpha-1/beta-1/gamma-1 (Homo sapiens) (UniProt P54619+Q9Y478+Q13131). Conditions: at 1 µM.
In assay [15] the target is T2, AMP-activated protein kinase (AMPK) alpha-1/beta-1/gamma-1 (Homo sapiens). Conditions: at 10 µM.
For assay [16], the target named is T3, AMP-activated protein kinase, AMPK (Homo sapiens) (UniProt P54646+O43741+P54619+Q9UGJ0+Q9Y478+Q13131+Q9UGI9). Conditions: at 1 µM.
Assay [17] has as its target T3, AMP-activated protein kinase, AMPK (Homo sapiens). Conditions: at 10 µM.
Assay [18] concerns the target T4, NUAK family SNF1-like kinase 1 (Homo sapiens) (UniProt O60285).
T4 sequence (whole entry): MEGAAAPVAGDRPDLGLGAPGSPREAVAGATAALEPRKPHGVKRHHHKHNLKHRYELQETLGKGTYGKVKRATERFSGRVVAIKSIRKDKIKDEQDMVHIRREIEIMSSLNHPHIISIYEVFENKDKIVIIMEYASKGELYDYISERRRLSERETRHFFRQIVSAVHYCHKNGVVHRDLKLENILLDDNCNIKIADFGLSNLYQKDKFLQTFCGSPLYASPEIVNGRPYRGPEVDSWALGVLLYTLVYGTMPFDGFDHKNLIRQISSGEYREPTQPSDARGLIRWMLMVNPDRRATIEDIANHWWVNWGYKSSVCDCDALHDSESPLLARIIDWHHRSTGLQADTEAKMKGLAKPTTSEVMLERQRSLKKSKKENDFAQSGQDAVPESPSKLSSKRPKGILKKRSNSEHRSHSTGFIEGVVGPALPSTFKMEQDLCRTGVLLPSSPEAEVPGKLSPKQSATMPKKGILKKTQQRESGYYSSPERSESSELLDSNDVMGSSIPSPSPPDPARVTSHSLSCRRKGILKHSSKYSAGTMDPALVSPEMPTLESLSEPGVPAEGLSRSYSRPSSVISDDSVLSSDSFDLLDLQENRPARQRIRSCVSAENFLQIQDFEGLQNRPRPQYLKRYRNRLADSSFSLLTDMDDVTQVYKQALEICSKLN
Conditions: at 1 µM.

Assay [19] has as its target T4, NUAK family SNF1-like kinase 1 (Homo sapiens). Conditions: at 10 µM.
Assay [20] addresses T5, Mitogen-activated protein kinase kinase kinase 5 (Homo sapiens) (UniProt Q99683).
T5 sequence (whole entry): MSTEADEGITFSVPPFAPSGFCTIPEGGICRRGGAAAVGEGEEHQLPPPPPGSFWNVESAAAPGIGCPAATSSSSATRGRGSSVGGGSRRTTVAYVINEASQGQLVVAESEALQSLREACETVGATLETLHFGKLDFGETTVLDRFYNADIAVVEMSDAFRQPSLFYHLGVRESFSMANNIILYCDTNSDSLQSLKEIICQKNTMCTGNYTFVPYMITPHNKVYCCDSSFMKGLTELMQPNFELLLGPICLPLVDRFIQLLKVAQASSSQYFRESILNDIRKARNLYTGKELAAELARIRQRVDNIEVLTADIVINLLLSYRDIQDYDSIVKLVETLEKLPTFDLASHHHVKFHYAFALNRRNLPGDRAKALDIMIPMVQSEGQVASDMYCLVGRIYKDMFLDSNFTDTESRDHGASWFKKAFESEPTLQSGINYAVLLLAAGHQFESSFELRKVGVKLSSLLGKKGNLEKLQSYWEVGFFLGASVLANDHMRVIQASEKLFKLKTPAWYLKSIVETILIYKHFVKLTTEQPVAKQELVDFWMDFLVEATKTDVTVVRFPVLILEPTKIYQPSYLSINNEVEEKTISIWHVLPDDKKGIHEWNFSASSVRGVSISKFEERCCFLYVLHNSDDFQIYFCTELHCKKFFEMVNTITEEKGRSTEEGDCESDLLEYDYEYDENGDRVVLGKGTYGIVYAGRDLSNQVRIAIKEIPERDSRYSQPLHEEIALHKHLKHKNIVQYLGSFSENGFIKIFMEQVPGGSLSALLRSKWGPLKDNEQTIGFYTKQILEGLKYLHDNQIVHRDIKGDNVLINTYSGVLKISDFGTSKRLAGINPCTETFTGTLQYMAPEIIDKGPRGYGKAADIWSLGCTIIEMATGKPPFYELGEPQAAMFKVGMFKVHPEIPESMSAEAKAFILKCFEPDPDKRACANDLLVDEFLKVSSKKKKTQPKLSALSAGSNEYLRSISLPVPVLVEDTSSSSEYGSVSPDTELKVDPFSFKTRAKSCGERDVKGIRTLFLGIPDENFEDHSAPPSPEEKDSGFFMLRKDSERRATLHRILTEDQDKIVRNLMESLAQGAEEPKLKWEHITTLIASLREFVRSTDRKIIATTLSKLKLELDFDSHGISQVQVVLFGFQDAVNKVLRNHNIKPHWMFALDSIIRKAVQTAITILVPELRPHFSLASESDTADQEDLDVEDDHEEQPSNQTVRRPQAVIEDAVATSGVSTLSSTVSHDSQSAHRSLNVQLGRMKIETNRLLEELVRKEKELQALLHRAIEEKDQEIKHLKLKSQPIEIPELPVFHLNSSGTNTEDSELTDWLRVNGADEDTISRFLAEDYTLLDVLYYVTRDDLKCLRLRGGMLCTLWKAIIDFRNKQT
Conditions: at 1 µM.

T2 sequence (P54619 whole entry): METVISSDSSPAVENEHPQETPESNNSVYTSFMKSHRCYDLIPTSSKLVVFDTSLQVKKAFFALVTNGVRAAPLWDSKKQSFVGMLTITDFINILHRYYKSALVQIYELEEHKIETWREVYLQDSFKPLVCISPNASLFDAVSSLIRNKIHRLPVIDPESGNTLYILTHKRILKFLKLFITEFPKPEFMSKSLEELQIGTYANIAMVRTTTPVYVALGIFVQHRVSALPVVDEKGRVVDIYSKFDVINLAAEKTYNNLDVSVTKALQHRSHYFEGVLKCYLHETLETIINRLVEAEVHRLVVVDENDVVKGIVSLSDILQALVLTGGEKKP
T2 sequence (Q13131 whole entry partner): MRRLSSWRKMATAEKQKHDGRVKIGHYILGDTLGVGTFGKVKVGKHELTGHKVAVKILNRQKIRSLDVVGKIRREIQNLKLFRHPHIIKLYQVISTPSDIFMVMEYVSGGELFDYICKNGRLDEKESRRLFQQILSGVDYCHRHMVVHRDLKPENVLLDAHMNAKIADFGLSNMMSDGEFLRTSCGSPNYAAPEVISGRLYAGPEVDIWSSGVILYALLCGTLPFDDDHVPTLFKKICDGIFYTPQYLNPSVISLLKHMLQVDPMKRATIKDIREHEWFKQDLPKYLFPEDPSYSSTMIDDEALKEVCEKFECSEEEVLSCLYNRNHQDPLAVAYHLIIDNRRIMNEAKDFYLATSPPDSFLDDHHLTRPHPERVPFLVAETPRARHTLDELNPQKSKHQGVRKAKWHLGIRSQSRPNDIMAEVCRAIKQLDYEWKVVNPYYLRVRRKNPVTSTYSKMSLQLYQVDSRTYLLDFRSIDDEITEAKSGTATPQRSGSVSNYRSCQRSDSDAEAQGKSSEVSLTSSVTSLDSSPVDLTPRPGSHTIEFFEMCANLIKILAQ
T2 sequence (Q9Y478 2-270 partner limits assumed): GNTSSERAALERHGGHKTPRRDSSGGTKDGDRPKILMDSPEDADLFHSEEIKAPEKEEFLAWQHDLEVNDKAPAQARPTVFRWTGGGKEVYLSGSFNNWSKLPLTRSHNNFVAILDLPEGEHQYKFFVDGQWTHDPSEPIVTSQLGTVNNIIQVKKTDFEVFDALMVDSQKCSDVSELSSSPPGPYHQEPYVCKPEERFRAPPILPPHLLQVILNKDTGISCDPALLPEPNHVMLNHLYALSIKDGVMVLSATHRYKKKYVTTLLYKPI
Chain of ALK tyrosine kinase receptor (Homo sapiens) (Q9UM73 19-1620 limits assumed): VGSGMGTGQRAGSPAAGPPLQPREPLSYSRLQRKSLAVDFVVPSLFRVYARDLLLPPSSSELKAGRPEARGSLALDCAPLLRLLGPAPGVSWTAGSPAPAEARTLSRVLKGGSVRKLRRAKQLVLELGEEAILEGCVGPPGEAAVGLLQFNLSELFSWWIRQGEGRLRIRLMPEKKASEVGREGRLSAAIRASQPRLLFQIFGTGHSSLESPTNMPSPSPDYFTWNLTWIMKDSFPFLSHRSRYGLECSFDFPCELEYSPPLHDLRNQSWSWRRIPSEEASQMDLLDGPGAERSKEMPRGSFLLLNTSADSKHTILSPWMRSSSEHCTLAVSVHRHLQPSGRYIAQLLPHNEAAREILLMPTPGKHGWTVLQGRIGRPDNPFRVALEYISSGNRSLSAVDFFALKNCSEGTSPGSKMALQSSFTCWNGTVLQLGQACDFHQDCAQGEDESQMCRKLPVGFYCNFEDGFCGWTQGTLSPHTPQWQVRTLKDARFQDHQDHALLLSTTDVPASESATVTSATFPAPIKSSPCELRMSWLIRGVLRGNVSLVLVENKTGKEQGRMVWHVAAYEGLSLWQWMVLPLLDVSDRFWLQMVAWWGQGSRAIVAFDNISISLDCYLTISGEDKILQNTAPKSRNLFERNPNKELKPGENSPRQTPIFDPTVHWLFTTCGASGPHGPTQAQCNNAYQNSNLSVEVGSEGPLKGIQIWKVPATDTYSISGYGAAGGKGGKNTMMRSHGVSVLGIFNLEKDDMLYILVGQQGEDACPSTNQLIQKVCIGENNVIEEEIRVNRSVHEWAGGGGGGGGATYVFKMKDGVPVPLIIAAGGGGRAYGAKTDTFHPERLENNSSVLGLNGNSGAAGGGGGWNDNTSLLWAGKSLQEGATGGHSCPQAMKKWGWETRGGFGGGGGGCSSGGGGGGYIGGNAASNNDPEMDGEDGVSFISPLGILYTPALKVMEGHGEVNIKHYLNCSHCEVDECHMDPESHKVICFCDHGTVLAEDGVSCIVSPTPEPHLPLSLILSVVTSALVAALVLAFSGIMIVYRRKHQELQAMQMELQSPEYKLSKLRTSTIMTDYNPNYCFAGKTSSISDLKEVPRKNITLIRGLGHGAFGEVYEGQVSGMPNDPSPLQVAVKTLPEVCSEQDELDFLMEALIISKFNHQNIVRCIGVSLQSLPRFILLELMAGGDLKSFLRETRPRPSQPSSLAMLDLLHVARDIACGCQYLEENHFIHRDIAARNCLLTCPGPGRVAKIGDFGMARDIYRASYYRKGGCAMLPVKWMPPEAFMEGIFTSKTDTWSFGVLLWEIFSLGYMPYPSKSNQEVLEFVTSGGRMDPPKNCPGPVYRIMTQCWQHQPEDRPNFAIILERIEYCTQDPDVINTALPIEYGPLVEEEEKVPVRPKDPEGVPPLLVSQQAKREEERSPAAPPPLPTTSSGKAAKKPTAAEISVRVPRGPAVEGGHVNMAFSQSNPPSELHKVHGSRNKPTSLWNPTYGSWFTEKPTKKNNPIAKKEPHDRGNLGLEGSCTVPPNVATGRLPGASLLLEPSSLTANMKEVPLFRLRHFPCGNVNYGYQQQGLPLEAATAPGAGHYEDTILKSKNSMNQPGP
Chain of Serine/threonine-protein kinase PAK 4 (Homo sapiens) (O96013 whole entry, looked up): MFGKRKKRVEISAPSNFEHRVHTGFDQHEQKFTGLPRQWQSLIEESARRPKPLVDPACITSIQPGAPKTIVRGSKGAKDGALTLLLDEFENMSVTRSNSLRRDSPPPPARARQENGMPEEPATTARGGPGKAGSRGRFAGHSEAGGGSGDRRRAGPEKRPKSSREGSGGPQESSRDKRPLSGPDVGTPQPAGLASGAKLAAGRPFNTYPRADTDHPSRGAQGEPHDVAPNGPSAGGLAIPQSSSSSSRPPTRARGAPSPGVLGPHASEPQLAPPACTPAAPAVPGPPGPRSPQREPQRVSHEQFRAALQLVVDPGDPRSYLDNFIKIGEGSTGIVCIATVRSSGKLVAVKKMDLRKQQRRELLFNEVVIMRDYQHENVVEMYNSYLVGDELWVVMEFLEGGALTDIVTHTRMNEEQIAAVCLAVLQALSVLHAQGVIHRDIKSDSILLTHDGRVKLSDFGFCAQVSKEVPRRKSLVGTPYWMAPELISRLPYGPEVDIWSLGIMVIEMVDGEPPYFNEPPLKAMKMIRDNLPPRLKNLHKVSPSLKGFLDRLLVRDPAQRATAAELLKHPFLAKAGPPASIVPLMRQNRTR

For `CC[n+]1c(/C=C/N(C)c2ccccc2)n(-c2ccccc2)c2ccc(-c3nc4ccccc4s3)cc21`, the residual activity in assay [1] came to 103%; in [2], 100%; in assay [3], 104%; in assay [4], 119%; in assay [5] it was 102%; in assay [6], 96%. The residual activity is 43% in [7]; 110% in [8]; 77% in assay [9]; 88% in assay [10]; 69% in [11]; 122% in [12]. Besides, the residual activity in [13] stood at 87%; in [14] it was 97%; in assay [15], 75%; in [16], 116%; in assay [17] it was 91%; in [18], 121%. Moreover, the residual activity worked out at 89% in [19] and 106% in assay [20].

Regarding `COc1cc2ncc(-c3ccccc3)nc2cc1OC`, the residual activity turned out to be 93% in [2]; 92% in assay [5]; 74% in [6]; 93% in assay [7]; 96% in assay [8]; 56% in assay [9]. The residual activity in assay [14] was 86%; in assay [15] it was 82%; in [17] it was 75%; in assay [19] it was 77%; in [20], 83%.

With `CCOc1cc2ncnc(Nc3cccc(Br)c3)c2cc1OCC`, the residual activity in assay [1] stood at 100%; in assay [2], 79%; in assay [3], 111%; in assay [4] it was 82%; in assay [5] it was 100%; in assay [6] it was 96%. Also, the residual activity was 56% in assay [7]; 28% in [8]; 5% in assay [9]; 75% in assay [10]; 39% in [11]; 125% in [12]. Also, the residual activity in [13] worked out at 91%; in [14], 84%; in [15], 57%; in assay [16] it was 79%; in assay [17] it was 57%; in assay [18], 87%. Also, the residual activity was 57% in assay [19] and 115% in [20].

In the case of `COc1cc2ncnc(Nc3ccc(NC(=O)c4ccccc4)cc3)c2cc1OC`, the residual activity in assay [1] is 101%; in [2], 103%; in assay [3] it was 89%; in [4], 68%; in [5], 108%; in [6], 92%. For the same compound, the residual activity in assay [7] amounted to 67%; in assay [8], 13%; in [9] it was 1%; in [10], 107%; in assay [11], 57%; in assay [13], 105%. For the same compound, the residual activity in assay [15] worked out at 90%; in [17], 88%; in assay [19], 86%; in assay [20] it was 103%.

`Cn1nc2c3c(cccc31)C(=O)c1ccccc1-2`: the residual activity in assay [1] worked out at 97%; in assay [2], 87%; in [3] it was 86%; in assay [5], 108%; in [7] it was 95%; in [8], 61%. The residual activity in [9] was 31%; in assay [10], 72%; in [11], 45%; in assay [12] it was 104%; in [13], 109%; in assay [14], 91%. Also, the residual activity in assay [15] is 73%; in assay [16] it was 81%; in assay [17] it was 85%; in assay [18], 57%; in assay [19] it was 31%; in [20], 71%.

As for `Cc1cncc2cccc(S(=O)(=O)N3CCCN(C(=O)CN)C[C@H]3C)c12`, the residual activity in [1] stood at 90%; in assay [2], 85%; in [3], 86%; in assay [4], 95%; in assay [5], 88%; in assay [6] it was 86%. Further, the residual activity in [7] came out at 64%; in assay [8], 69%; in [9], 21%; in assay [10] it was 76%; in assay [12], 137%; in [13], 86%. Also, the residual activity in [14] was determined as 98%; in [15], 66%; in assay [16] it was 97%; in [17] it was 45%; in assay [18], 95%; in [19], 71%. Also, the residual activity in assay [20] was determined as 98%.

As for `O=C1Nc2cc(Br)ccc2/C1=C1/Nc2ccccc2/C1=N\O`, the residual activity in [1] stood at 30%; in [2], 25%; in [3] it was 39%; in assay [4], 55%; in assay [5], 51%; in [6], 21%. In addition, the residual activity in [7] was found to be 115%; in assay [8], 14%; in [9] it was 2%; in assay [10] it was 35%; in [11] it was 10%; in assay [12], 109%. Further, the residual activity came out at 96% in assay [13]; 2% in [14]; 10% in assay [15]; 1% in [16]; 10% in assay [17]; 11% in [18]. Moreover, the residual activity in assay [19] is 18%; in assay [20], 91%.

Regarding `c1ccc(-c2n[nH]c3c2oc2ccccc23)cc1`, the residual activity in assay [1] was 95%; in assay [2], 83%; in assay [3], 83%; in assay [4], 86%; in [7], 77%; in [8], 65%. Moreover, the residual activity in assay [9] came out at 51%; in assay [10] it was 84%; in [11] it was 32%; in assay [12] it was 134%; in assay [13] it was 99%; in assay [14], 89%. Moreover, the residual activity came to 49% in [15]; 91% in assay [16]; 47% in assay [17]; 89% in assay [18]; 65% in assay [19]; 95% in assay [20].
